Compound activity: PubChem, several laboratories
Mtb FBA inh – inhibits M. tuberculosis FBA enzyme; P9WQA3; purified M. tuberculosis FBA, fluorescence read-out; inhibition, % at 1 µM; 360,000 tested, 2.3% active; in the data active = inhibition above about 27%
Target sequence (P9WQA3 whole entry, looked up): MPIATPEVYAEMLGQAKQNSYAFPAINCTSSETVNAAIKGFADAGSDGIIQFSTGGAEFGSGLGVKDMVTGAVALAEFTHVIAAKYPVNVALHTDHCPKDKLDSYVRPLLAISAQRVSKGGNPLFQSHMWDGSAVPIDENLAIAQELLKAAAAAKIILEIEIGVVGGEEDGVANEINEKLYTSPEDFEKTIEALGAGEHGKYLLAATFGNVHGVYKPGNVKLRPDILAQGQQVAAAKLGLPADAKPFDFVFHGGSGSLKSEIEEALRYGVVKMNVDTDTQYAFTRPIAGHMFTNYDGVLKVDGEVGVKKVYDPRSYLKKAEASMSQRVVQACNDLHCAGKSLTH
CCHF vOTU inh – CCHFV vOTU protease inhibition; Pep-AMC fluorescence; inhibition, % at 11.5 µM; 370,000 tested, 0.55% active
GDH-TPI counter – GDH-TPI coupled enzyme inhibition counter-screen. AID 588335. inhibition, % at 4.8 µM. 360,000 tested, 1.2% active. GDH-TPI coupled enzyme counterscreen, NADH absorbance
MazEF act – MazEF (E. coli) toxin RNase activation. P0AE70. FAM/BHQ RNA-DNA oligo cleavage fluorescence, 5 h. activation, % at 20 µM. 350,000 tested, 0.32% active; in the data active = activation above about 50%
Target sequence (P0AE70 whole entry, looked up): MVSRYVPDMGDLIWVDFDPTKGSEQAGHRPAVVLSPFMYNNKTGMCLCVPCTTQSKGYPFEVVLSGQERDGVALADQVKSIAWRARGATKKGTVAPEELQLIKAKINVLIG
Mtb betalactam – beta-lactam sensitization of Mtb H37Rv; AID 434955; 330,000 tested, 0.27% active; inhibition, % at 25 µM; M. tuberculosis H37Rv growth with meropenem, percent inhibition; call rule not given here;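 also: growth measured after seven days incubation then overnight dye step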
Large screens that a line does not name were inactive. Only some compounds are listed: those with a hit (about 4% of all), similar ones and a draw of the others. Rule as the data show it, unless noted: active = inhibition above about 30%; inactive = the rest.

O=C(Nc1ncc(Cc2cccc(C(F)(F)F)c2)s1)c1ccc(-c2cccc([N+](=O)[O-])c2)o1	GDH-TPI counter 54.3
CNC(=O)c1ccc(-c2ccc(OC)cc2)s1	Mtb FBA inh active
COc1cccc(-c2c(NC(C)=O)n(C)c3ccccc3c2=O)c1	none
O=C(NCC1CCCO1)C(=O)N/N=C\c1ccc2c(c1)OCO2 (centres undefined)	GDH-TPI counter 34
COc1ccc(NC(=O)c2ccc(-c3ccc(OC)cc3)s2)cc1	none
O=C(CNc1ccc2c(c1)OCO2)N/N=C\c1cn(Cc2ccccc2)c2ccccc12	GDH-TPI counter 31
O=C(N/N=C/c1cccc2ccccc12)c1ccc(CN2CCOCC2)cc1	GDH-TPI counter 41
C[C@@H]1OC(C2CCCCC2)N(C)[C@H]2C[C@H]3c4[nH]c5cccc(-c6cccc(F)c6)c5c4CCN3C(=O)[C@@H]12 (some centres undefined)	none (no result: Mtb FBA inh, GDH-TPI counter, MazEF act, Mtb betalactam)
COCCN1C(=O)C(=O)/C(=C(/O)c2cccc(OC)c2)C1c1ccco1 (centres undefined)	GDH-TPI counter 35
O=S1(=O)c2ccc(N3CCSCC3)cc2Oc2ccccc2CN1Cc1cn(Cc2cccc(C(F)(F)F)c2)nn1	none (no result: Mtb FBA inh, GDH-TPI counter, MazEF act, Mtb betalactam)
Nc1nonc1-n1nnc(C(=O)N/N=C/c2ccc(O)cc2)c1COc1ccc(F)cc1	GDH-TPI counter 32
CCOP(=O)(OCC)c1nc(-c2cccc3ccccc23)oc1NCCc1ccc(OC)cc1	Mtb FBA inh 168.4
Cc1c(CC(=O)NCCCC(=O)O)c(=O)oc2cc3occ(-c4ccccc4)c3cc12	none
CN1CCN(c2oc(-c3ccc([N+](=O)[O-])cc3)nc2C#N)CC1	none
Cc1ccc(C(=O)N/N=C\c2ccc(-c3ccc(Cl)cc3)o2)cn1	GDH-TPI counter 31
COc1cccc(CNC(=O)CN2CCCc3ccccc32)c1	none (no result: Mtb FBA inh, GDH-TPI counter, MazEF act, Mtb betalactam)
CCN(CC)CCn1c(=O)n(-c2ccc(Cl)cc2)c(=O)c2c3c(sc21)CN(C)CC3	MazEF act 660
S=C(NCc1ccco1)N/N=C/c1ccc(Cl)cc1	none
O=C(Nc1c(-c2ccccc2)nc2ncccn12)C1CC1	none (no result: Mtb FBA inh, GDH-TPI counter, MazEF act, Mtb betalactam)
OCc1ccc(-c2cccc3nccn23)cc1	Mtb FBA inh active (no result: MazEF act, Mtb betalactam)
COC(=O)c1ccc(NC(=O)Cn2nc(-c3ccncc3)nc2SCC(=O)Nc2nccs2)cc1	MazEF act 55.6
N#Cc1nc(-c2ccc(F)cc2)oc1NCc1cccc2c1OCO2	none
O=C(N/N=C/c1cn(Cc2ccccc2)c2ccccc12)c1ccncc1	none
CN(CCCOC(=O)c1cc2ccccc2o1)C1CN(Cc2cn(Cc3ccc([N+](=O)[O-])cc3)nn2)S(=O)(=O)C1 (centres undefined)	none (no result: Mtb FBA inh, GDH-TPI counter, MazEF act, Mtb betalactam)
Cc1csc(NC(=O)c2ccc(COc3ccccc3F)o2)n1	none (no result: Mtb FBA inh, GDH-TPI counter, MazEF act, Mtb betalactam)
COc1ccc(CCC[C@H](CCC(=O)N(c2ccccc2)c2ccccc2)CCc2ccccc2)cc1	none (no result: Mtb FBA inh, GDH-TPI counter, MazEF act, Mtb betalactam)
COc1ccc(/C=N/Nc2nc(=O)[nH]nc2C)cc1[N+](=O)[O-]	GDH-TPI counter 38
CC(=O)c1cc2c(C)c(C(=O)c3ccccc3)oc2cc1O	MazEF act 88.6
C/C(=N\Nc1ccccn1)c1ccc(C(C)C)cc1	none
CC(C)C[C@@H](CCCc1ccccc1)CCC(=O)N(c1ccccc1)c1ccccc1	none (no result: Mtb FBA inh, GDH-TPI counter, MazEF act, Mtb betalactam)
CCOC(=O)[C@@]12CCCC=C1N(CCc1ccc(Cl)cc1)C(=O)[C@H]2CC(=O)N1CCOCC1	none (no result: Mtb FBA inh, GDH-TPI counter, MazEF act, Mtb betalactam)
O=C(N/N=C/c1cccc([N+](=O)[O-])c1)c1ccc(CN2CCOCC2)cc1	none
O=C1CCCC(O)=C1C=Nc1ccc(O)cc1	GDH-TPI counter 35
COc1ccc(-n2c(=S)[nH]c3sc4c(c3c2=O)CCN(C)C4)cc1	none (no result: Mtb FBA inh, CCHF vOTU inh, GDH-TPI counter, MazEF act)
Cc1csc(N/N=C/c2ccc([N+](=O)[O-])cc2)n1	none
O=C(NCc1cccs1)c1cc2c(s1)-c1ccccc1OC2	Mtb FBA inh active
COc1ccc(CCC(=O)Nc2cc(S(C)(=O)=O)ccc2Cl)cc1	none (no result: CCHF vOTU inh, MazEF act)
COC(=O)C[C@@H]1CC[C@H]2[C@@H](COc3ccc(NS(=O)(=O)c4ccccc4F)cc3C(=O)N2C)O1	none (no result: Mtb FBA inh, GDH-TPI counter, MazEF act, Mtb betalactam)
Cc1cccc2cc(C#N)c(NCc3ccccc3)nc12	Mtb FBA inh 30
COc1ccc(-c2nc(C#N)c(NC(C)C)o2)cc1	Mtb FBA inh 190.2
CCOC(=O)CC1C(=O)NCCN1C(=O)c1cc2c(=O)n3cccc(C)c3nc2s1 (centres undefined)	Mtb FBA inh 162
COC(=O)c1nccnc1N	Mtb FBA inh 145.5 (no result: Mtb betalactam)
Cc1ccccc1C(=O)Nc1cccc(C(=O)N/N=C/c2ccc3c(c2)OCO3)c1	GDH-TPI counter 32.4
CS(=O)(=O)N[C@@H]1C[C@@H]2O[C@@H](CO)CC[C@@H]2O[C@@H]1CCc1ccc(-c2ccccc2F)cc1	none (no result: Mtb FBA inh, GDH-TPI counter, MazEF act, Mtb betalactam)
O=C(N/N=C/c1ccc(N2CCOCC2)cc1)c1cccs1	GDH-TPI counter 32
CONC(=O)c1ccc(-c2cccc3nccn23)cc1	none (no result: MazEF act, Mtb betalactam)
C=CCN(CC#CC(=C)C)Cc1ccc(OC)cc1OC	none (no result: Mtb FBA inh, GDH-TPI counter, MazEF act, Mtb betalactam)
Cc1sc(NC(=O)c2ccco2)c(C(c2cccnc2)N2CCN(C)CC2)c1C (centres undefined)	none
COCCOC(=O)C1=C(C)NC(=O)NC1c1c(Cl)nc2ccccn2c1=O (centres undefined)	GDH-TPI counter 31
O=C(/C=C/c1ccco1)NC(=S)Nc1cc(-c2nc3ccccc3s2)ccc1Cl	none
COc1cccc(-c2cc3c(=O)n(-c4ccccc4)c(=S)[nH]c3s2)c1	GDH-TPI counter 38
COCc1c(C(=O)N/N=C/c2ccc(C)o2)nnn1-c1nonc1N	GDH-TPI counter 38
COc1ccc(NC(=O)C2CCN(S(=O)(=O)c3c(C)noc3/C=C/N(C)C)CC2)cc1	GDH-TPI counter 37
O=C1NC(=S)N/C1=C/c1cccc([N+](=O)[O-])c1O	none
CCOc1ccc(-n2c(SCC(=O)Nc3ccc4cn[nH]c4c3)nnc2-c2ccncc2)cc1	none (no result: Mtb FBA inh, GDH-TPI counter, MazEF act, Mtb betalactam)
O=c1cccc2n1Cc1cc3ccccc3nc1-2	Mtb FBA inh active, GDH-TPI counter 32
CCCCN(C)c1c2c(nc3ncnn13)CCCC2	none (no result: Mtb FBA inh, GDH-TPI counter, MazEF act, Mtb betalactam)
COc1cc(/C=N/NC(=O)c2ccc(C)nc2)cc([N+](=O)[O-])c1O	none
Cc1c(O)ccc2c(CC(=O)N[C@@H](Cc3ccccc3)C(=O)O)cc(=O)oc12	Mtb FBA inh 165
CCc1cccc(CC)c1NC(=O)COC(=O)/C(C#N)=C/c1ccc(OC)cc1	MazEF act 124
O=C(/C=C\Nc1ccc(Br)cc1)c1cccnc1	GDH-TPI counter 35
Cn1cnnc1Sc1ccc(/C=C(\CCC(=O)O)c2nc3ccccc3s2)cc1[N+](=O)[O-]	none
O=C(O)C1CCc2sc3[nH]c(=S)n(-c4ccccc4)c(=O)c3c21 (centres undefined)	GDH-TPI counter 33.8
CC(=O)Nc1nc2n(n1)C(c1ccc(Cl)cc1)C=C(C)N2 (centres undefined)	Mtb FBA inh 119.4
CCCCc1cc(=O)oc2cc(O)ccc12	Mtb FBA inh active
CC1=C(C(=O)N(C(C)C)C(C)C)CC(CC(=O)NCc2cccc3ccccc23)C(=O)N1CCCN1CCCC1=O (centres undefined)	none (no result: GDH-TPI counter, MazEF act, Mtb betalactam)
Cc1cc([N+](=O)[O-])nn1Cc1ccc(C(=O)N/N=C/c2ccc(O)cc2O)cc1	GDH-TPI counter 44
FC(F)(F)c1ccccc1C(C#Cc1ccccc1)NCc1ccc2c(c1)OCO2 (centres undefined)	none (no result: Mtb FBA inh, GDH-TPI counter, MazEF act, Mtb betalactam)
O=S1(=O)c2ccc(N3CCC[C@H]3CO)cc2OCCCN1C1CC1	none (no result: Mtb FBA inh, GDH-TPI counter, MazEF act, Mtb betalactam)
Cc1cc(OCC(=O)O)c2c3c(c(=O)oc2c1)CCCC3	Mtb FBA inh 185.3
